Source: PubChem BioAssay
Rows were chosen to be rich in hits. Some 6.2% of all compounds tested hit in one or more screens of this group.
HCMV inh: inhibitors of human cytomegalovirus; HFF cells, HCMV-luciferase reporter, 72 h; stronger effect = lower value; AID 1259415; 4.5% of 410,000 active; activity change, negative = inhibition, % at 57.5 µM; in the data active = activity change below about -60%; inconclusive = no clear call, values can overlap the other calls; inactive = above about -39%
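After 16 h attachment at 37C, HFF cells received test compound and HCMV-luciferase (1 PFU/cell); reporter luminescence read 72 h later, data normalized against buffer-only and known inhibitor Salinomycin.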
LASV entry inh: Lassa virus entry inhibition; Lassa virus pseudotype entry inhibition, cell reporter; Potency, µM (series often up to 37.9 µM), hits mostly inhibitors; 1.2% of 300,000 active; AID 540256; calls by dose curve; tested in HEK293 cells; also: nearly all actives have a fitted effect of over 50% in size
FMDV inh: antivirals against foot and mouth disease virus. FMDV antiviral cell-based qHTS. Potency, µM (series often up to 57.9 µM), actives largely listed as inhibitors. 1.2% of 410,000 active. AID 1159524; calls by dose curve; tested in HEK293T cells; also: read-out not given here; nearly all actives have a fitted effect of over 45% in size
MARV entry inh: Marburg virus entry inhibition; Marburg virus pseudotyped entry inhibition, cell reporter; Potency, µM (series often up to 37.8 µM), usual class: inhibitors; 1.8% of 300,000 active; AID 540276; calls by dose curve; tested in HEK293 cells
Numbers stand for hits.

Screening COc1ccc(C(=O)NC2CCCc3c2cnn3-c2cccc(C)c2C)o1 (configuration not stated) returned HCMV inh -93 and FMDV inh inactive.
For Cc1ccc2c(c1)c(C)cc[n+]2Cc1ccccc1 the results were HCMV inh -96, LASV entry inh inconclusive, FMDV inh inconclusive and MARV entry inh 10µM.
For COc1ccc(Nc2nc3ccc(C)cc3nc2-n2nc(C)cc2C)cc1Cl the results were HCMV inh inactive, LASV entry inh inactive, FMDV inh inactive and MARV entry inh inactive.
For Cn1c(N)c(C(=O)CCl)c(=O)n(C)c1=O the results were HCMV inh inactive and FMDV inh inconclusive.
`CCCCOC(=O)c1ccc(NC(=O)c2ccc(F)cc2F)cc1` gave HCMV inh inactive and FMDV inh inactive.
`CC1C(=O)C(C)(C)C(=O)OC1c1ccc([N+](=O)[O-])cc1` (configuration not stated) gave HCMV inh -104 and FMDV inh inactive.
Cc1cc(/C=C2\SC(=O)N(C)C2=O)c(C)n1-c1ccc(O)cc1 was read as HCMV inh -69 and FMDV inh inconclusive.
Screening O=C(CN1CCCCCC1)Nc1cccc(Br)c1 returned HCMV inh inconclusive, LASV entry inh inactive, FMDV inh inactive and MARV entry inh inconclusive.
`NNC(=O)c1cc2cc3ccccc3nc2s1` gave HCMV inh -66, LASV entry inh inactive, FMDV inh inactive and MARV entry inh inactive.
`COc1ccccc1C(=O)NNC(=S)NC(=O)c1cccs1` gave HCMV inh -78.
For C=CCn1c(SCC(=O)N2CCN(c3ccccc3)CC2)nnc1-c1ccco1 the results were HCMV inh inactive, LASV entry inh inactive, FMDV inh inactive and MARV entry inh inactive.
`O=c1ccc(/C=C/c2ccccc2)nn1Cc1ccc(F)cc1` gave HCMV inh inactive, LASV entry inh inconclusive, FMDV inh inconclusive and MARV entry inh inactive.
N/C(=N\OC(=O)c1ccc2ccccc2c1)c1ccccn1 was read as HCMV inh -83, LASV entry inh inconclusive, FMDV inh inactive and MARV entry inh inconclusive.
For COc1ccc(OCCCC(=O)Nc2cc(S(=O)(=O)N3CCCCC3)ccc2C)cc1 the results were HCMV inh inactive and FMDV inh inactive.
For COC(=O)c1c(-c2ccc(OC)c(OC)c2)csc1N the results were HCMV inh inactive, LASV entry inh inactive, FMDV inh inactive and MARV entry inh inactive.
`CCOc1ccc(N(CC(=O)Nc2ccccc2OCC)S(=O)(=O)c2c(C)noc2C)cc1` gave HCMV inh -86 and FMDV inh inactive.
Cc1csc(=O)n1CCC(=O)OCC(=O)Nc1ccc(F)c(F)c1F was read as HCMV inh inactive, LASV entry inh inactive, FMDV inh inactive and MARV entry inh inactive.
O=C(CCCc1ccccc1)c1ccccc1 was read as HCMV inh inactive, FMDV inh inactive and MARV entry inh inconclusive.
CC1CN(C(=O)c2cccc(COc3ccc(Br)cc3)c2)CC(C)O1 (configuration not stated) was read as HCMV inh -78, LASV entry inh inconclusive, FMDV inh inactive and MARV entry inh inconclusive.
Screening Cc1cccc(CS(=O)(=O)Cc2ccc(C(=O)NCc3ccccc3)o2)c1 returned HCMV inh inactive, LASV entry inh inactive and FMDV inh inactive.
For CCc1ccccc1NC(=O)CN(C)C(=O)CSc1nc2cc(Cl)ccc2s1 the results were HCMV inh inactive, LASV entry inh inactive, FMDV inh inactive and MARV entry inh inactive.
`CN1CCN(c2nc3c(c(=O)n(C)c(=O)n3C)n2Cc2ccccc2)CC1` gave HCMV inh inactive and FMDV inh inactive.
For O=c1cc2oc3cc(O)c(O)cc3c(-c3ccccc3[N+](=O)[O-])c-2cc1O the results were HCMV inh -64 and FMDV inh inconclusive.
`COC(=O)Cc1ccc(NC(=S)N2CCN(c3cc(Cl)ccc3C)CC2)cc1` gave HCMV inh -70, LASV entry inh inactive, FMDV inh inconclusive and MARV entry inh inconclusive.
`COc1ccc(CCNC(=S)Nc2ccc(C)cc2C)cc1` gave HCMV inh -76, LASV entry inh inactive, FMDV inh inactive and MARV entry inh inactive.
CCOC(=O)c1ccc(NC(=O)CN(c2ccc(C)cc2)S(=O)(=O)c2c(C)noc2C)cc1 was read as HCMV inh inactive, LASV entry inh inconclusive, FMDV inh inactive and MARV entry inh 11µM.
`C=C1CC[C@@]2(O)[C@H]3Cc4ccc(O)c5c4[C@@]2(CCN3CC2CC2)[C@H]1O5` gave LASV entry inh inactive, FMDV inh inactive and MARV entry inh inactive.
`O=C(NCc1ccc(Cl)cc1)c1ccc(-c2ccccc2C(F)(F)F)o1` gave HCMV inh inactive, LASV entry inh 5.2µM, FMDV inh inactive and MARV entry inh inactive.
`COc1ccc(N2CC(O)(c3ccc(C)cc3)[N+]3=C2CCCC3)cc1` (configuration not stated) gave HCMV inh inactive, LASV entry inh inactive, FMDV inh inactive and MARV entry inh inactive.
For COc1cccc(CN(C)CC(=O)Nc2ccccc2C(=O)Nc2ccccc2)c1OC the results were HCMV inh inactive, LASV entry inh inconclusive, FMDV inh inconclusive and MARV entry inh inconclusive.
`COc1ccc(-c2cc(C3CCN(c4ccc(C(C)=O)cc4[N+](=O)[O-])CC3)[nH]n2)cc1` gave HCMV inh -98.3, LASV entry inh inconclusive, FMDV inh 17.8µM and MARV entry inh inconclusive.
For CN(C)c1ccc(C(=O)Nc2cccc(-c3nc4cccnc4s3)c2)cc1 the results were HCMV inh inactive, LASV entry inh inconclusive, FMDV inh inactive and MARV entry inh inactive.
CC(C)c1ccc(/C=N/n2c(COc3ccccc3)n[nH]c2=S)cc1 was read as HCMV inh inactive, LASV entry inh 1.6µM, FMDV inh inactive and MARV entry inh inconclusive.
For CCOc1ccc2nc(NC3=NC(c4ccc(OC)cc4)CC(=O)N3)nc(C)c2c1 (configuration not stated) the results were HCMV inh -70, LASV entry inh inconclusive and MARV entry inh inconclusive.
Cn1nc(CC(=O)Nc2ccc(N3CCN(C(=O)OC(C)(C)C)CC3)cc2)c2ccccc2c1=O was read as HCMV inh -79, LASV entry inh inactive, FMDV inh inconclusive and MARV entry inh inactive.
For COc1ccc(-c2nc(CN3CCCCC3c3cccnc3)c(C)o2)c(F)c1 (configuration not stated) the results were HCMV inh inactive, LASV entry inh inactive, FMDV inh inactive and MARV entry inh inconclusive.
For O=C(Nc1ccc(-c2nc3cccnc3s2)cc1)c1ccco1 the results were HCMV inh inactive and FMDV inh inactive.
`Cn1cc(S(=O)(=O)NC2CCCCC2)c(=O)n(C)c1=O` gave HCMV inh inactive, LASV entry inh inactive, FMDV inh inactive and MARV entry inh inactive.
For CS(=O)(=O)Nc1cccc(-c2nc(NC3CC3)c3ccccc3n2)c1 the results were FMDV inh inactive.
